Assay outcomes (PubChem BioAssay)
Most compounds without a hit are left out; they make up all but 2.4% or so of the library.
C diff growth: inhibitors of Clostridium difficile growth. Clostridium difficile clinical isolate growth, OD600, 24 h; hits give low values. growth activity, negative = inhibition, % at 16 µg/mL (by protocol). actives 0.25% (n = 86,000). AID 1259249;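 active = mean growth activity at or below -80% and every replicate also at or below -80%; inconclusive = mean at or below -80% but some replicate above -80%; inactive = mean growth activity above -80%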
Pf Dd2 inh: P. falciparum Dd2 growth inhibition; SYBR Green, 72 h; hits give low values; activity change, % at 10 µM; actives 2.3% (n = 94,000); AID 1159554; in the data active = activity change below about -80%; inconclusive = no clear call, values can overlap the other calls
A number is an active result; - = inactive; ? = inconclusive; . = no result shown.

SMILES	C diff growth	Pf Dd2 inh
C[C@H](CO)N1C[C@H](C)[C@@H](CN(C)Cc2ccc(-c3ccccc3)cc2)Oc2c(NC(=O)CCCCCC(=O)Nc3ccccc3N)cccc2C1=O	-	-87
COc1ccc2c3c([nH]c2c1)[C@H](CO)N(Cc1ccccn1)CC31CCN(Cc2cccc(F)c2)CC1	-	-
CNC(=O)C[C@H]1CC[C@H]2[C@@H](COc3ccc(NC(=O)Nc4c(C)noc4C)cc3C(=O)N2C)O1	-	-
C[C@@H]1CN([C@H](C)CO)C(=O)c2cc(C#Cc3ccccn3)cnc2O[C@@H]1CN(C)CC1CCCC1	.	-
C[C@@H]1CCCCO[C@H](CN(C)Cc2ccc(C(=O)Nc3ccccc3N)cc2)[C@@H](C)CN([C@@H](C)CO)C(=O)c2cc(NS(=O)(=O)c3ccc(Cl)cc3)ccc2O1	-	-84.9
COc1ccccc1S(=O)(=O)N[C@@H]1CC[C@@H](CCn2cc(C3CC3)nn2)O[C@H]1CO	-	-
CO[C@@H]1CN(C)C(=O)c2cc(NC(=O)Nc3c(C)noc3C)ccc2OC[C@H](C)N(C)C[C@@H]1C	-	-
CN(C)C(=O)[C@H]1[C@H](CO)[C@H]2Cn3c(cccc3=O)[C@H]2N1C(=O)C1CCCCC1	-	-
C[C@H]1CN([C@@H](C)CO)C(=O)c2c(c3ccccc3n2C)-c2ccccc2CO[C@@H]1CN(C)C(=O)c1cc(Cl)cc(Cl)c1	-	?
Cc1ccc(S(=O)(=O)N(C)C[C@@H]2OCCCC[C@H](C)Oc3ccc(NC(=O)NC4CCCCC4)cc3C(=O)N([C@@H](C)CO)C[C@@H]2C)cc1	-	-83
C[C@@H]1CN([C@@H](C)CO)C(=O)c2cc(-c3ccc(F)cc3)cnc2O[C@@H]1CN(C)C(=O)c1ccncc1	.	-
C[C@H]1CN([C@@H](C)CO)C(=O)c2cc(NC(=O)c3ccncc3)ccc2O[C@@H]1CN(C)C(=O)Nc1cccc2ccccc12	-	-
C[C@@H]1CN([C@@H](C)CO)C(=O)c2cccc(NC(=O)CCCCCC(=O)Nc3ccccc3N)c2O[C@@H]1CN(C)Cc1ccccc1	-	-87
O=C(NC1CCC1)[C@H]1[C@H](CO)[C@H]2Cn3c(cccc3=O)[C@@H]1N2CC1CCCC1	-	-
C[C@@H]1CN([C@H](C)CO)C(=O)c2cc(NC(=O)NC3CCCCC3)ccc2O[C@@H](C)CCCCO[C@@H]1CN(C)C(=O)Nc1ccccc1	.	-81
COc1ccc(S(=O)(=O)N(C)C[C@@H]2OCCCC[C@H](C)Oc3ccc(NC(=O)Nc4ccc5c(c4)OCO5)cc3C(=O)N([C@H](C)CO)C[C@H]2C)cc1	-	-82.0
CCS(=O)(=O)N1CC2(C1)CN(S(=O)(=O)c1ccccc1)[C@@H](CO)c1c2c2ccc(OC)cc2n1C	-	-
Cc1ccc(S(=O)(=O)N(C)C[C@H]2OCCCC[C@H](C)Oc3ccc(NC(=O)c4ccccc4)cc3C(=O)N([C@@H](C)CO)C[C@@H]2C)cc1	.	-82
COc1ccc2c3c([nH]c2c1)[C@H](CO)N(CC1CC1)CC31CN(C(=O)c2ccccc2)C1	-	-82.5
CO[C@H]1CN(C)C(=O)c2cc(C#N)ccc2OCC[C@H]2CC[C@@H](OC)[C@@H](CN(C)C(=O)[C@@H]1C)O2	-	.
CCCNC(=O)Nc1ccc2c(c1)C(=O)N(C)C[C@H](OC)[C@H](C)CN(Cc1ccc(-c3ccccn3)cc1)[C@H](C)CO2	.	-
C[C@H]1CN([C@@H](C)CO)C(=O)c2c(c3ccccc3n2C)-c2ccccc2CO[C@@H]1CN(C)Cc1cccc(O)c1	-	-89
COc1ccc(-c2ccc([C@H]3[C@@H](C#N)N(C(=O)NC(C)C)[C@H]3CO)cc2)cc1	-	-
C[C@H](CO)N1C[C@H](C)[C@@H](CN(C)Cc2cccc(C(=O)Nc3ccccc3N)c2)OCc2ccccc2-c2c(n(C)c3ccccc23)C1=O	-	-91
CCNC(=O)C[C@H]1CC[C@@H]2[C@@H](COc3ccc(NS(C)(=O)=O)cc3C(=O)N2C)O1	-	-
SMILES	C diff growth	Pf Dd2 inh
COC(=O)c1cn(CC(=O)N2CCOCC2)nn1	-	.
COC(=O)c1ccc(CN2CC(=O)N3[C@H](CO)[C@@H](c4ccc(Br)cc4)[C@@H]3C2)cc1	-	-
CO[C@H]1CN(C)C(=O)c2cc(NC(=O)c3cc(C)on3)ccc2OC[C@@H](C)NC[C@@H]1C	.	-
C[C@@H]1CCCCO[C@@H](CN(C)Cc2ccc(C(=O)Nc3ccccc3N)cc2)[C@@H](C)CN([C@H](C)CO)C(=O)c2cc(NS(=O)(=O)c3cccs3)ccc2O1	-	?
Cc1noc(C)c1NC(=O)N(C)C[C@@H]1OCCCC[C@H](C)Oc2ccc(NS(=O)(=O)c3c(C)noc3C)cc2C(=O)N([C@H](C)CO)C[C@@H]1C	-	-
C[C@@H]1CN([C@H](C)CO)S(=O)(=O)c2ccc(C#C[C@@H](C)O)cc2O[C@H]1CN(C)C(=O)Nc1ccccc1	-	-92
C[C@H]1CN([C@@H](C)CO)C(=O)Cc2cc(NC(=O)CCCCCC(=O)Nc3ccccc3N)ccc2O[C@H]1CN(C)Cc1ccc(Oc2ccccc2)cc1	-	-85
CCCN(C)C[C@H]1Oc2ncc(C#CC3CC3)cc2C(=O)N([C@H](C)CO)C[C@H]1C	-	-83
CO[C@@H]1CN(C)C(=O)c2ccc(NC(=O)c3cc(C)on3)cc2OC[C@@H](C)N(C(C)=O)C[C@@H]1C	.	-
Cc1ccc(-c2ccc([C@H]3[C@H]4CN(C(=O)Nc5cccc(F)c5)CCCCN4[C@H]3CO)cc2)cc1	-	-
CC=Cc1ccc2n(c1=O)C[C@@H]1[C@@H](CO)[C@H](C(=O)N(C)C)N(C(=O)CC3CC3)[C@H]21 (mixture of isomers)	-	-
CCCNC(=O)N1CC2(C1)[C@H](c1ccccc1)[C@H](CO)N2Cc1ccc(F)cc1	-	-
C/C=C/c1ccc2c(c1)O[C@@H](CN(C)C(=O)Cc1ccncc1)[C@H](C)CN([C@H](C)CO)S2(=O)=O	-	-84.1
CO[C@@H]1CN(C)C(=O)c2cc(NC(=O)c3nc4ccccc4s3)ccc2OC[C@@H](C)N(Cc2ccccc2)C[C@H]1C	.	-85.5
COc1ccc(NC(=O)N[C@H]2CC[C@H](CC(=O)NCc3ccccn3)O[C@H]2CO)cc1	.	-
COc1ccccc1-c1ccccc1[C@H]1[C@@H](CO)N(C(=O)C2CCC2)[C@H]1C#N	-	-
COc1ccc(-c2ccc3c(c2)O[C@@H](CN(C)Cc2cccnc2)[C@H](C)CN([C@H](C)CO)S3(=O)=O)cc1	-	-
Cc1ccccc1S(=O)(=O)N1[C@H](C#N)[C@@H](c2ccc(C#CC3CCCC3)cc2)[C@@H]1CO	-	-
COc1ccc2c3c([nH]c2c1)[C@H](CO)N(S(=O)(=O)c1cn(C)cn1)CC31CCN(CC2CCCCC2)CC1	-	-85
COC(=O)C[C@H]1CC[C@H]2[C@H](COc3ccc(NS(C)(=O)=O)cc3C(=O)N2C)O1	-	-
